# Test results from publication PMC4552634, “A New Set of Chemical Starting Points with Plasmodium falciparum Transmission-Blocking Potential for Antimalarial Drug Discovery” (PLoS ONE, 2015).
# About 3,200 (25%) of roughly 13,000 compounds showed an effect of 50% or more. Some of the results follow.
# Test system: P. falciparum stage V gametocytes
# Parameters: BacTiter-Glo ATP luminescence viability of purified stage V gametocytes in 384-well plates, per cent inhibition versus DMSO
# Conditions: 48 h, 5 µM; inhibitor
row,Compound,% Inhibition
1,COc1ccc(NC(=O)[C@H](CC(C)C)Nc2cc(C)nc(NCc3cccc(C)c3)n2)cc1 [TCMDC-134891],-4.805%
2,c1ccc(-c2nc(Nc3ccncc3)sc2-c2ccccc2)cc1 [TCMDC-139027],-36.52%
3,COc1cc(CCNc2nc(NCc3ccccc3-c3ccccc3)nc(N3CCC(N)CC3)n2)ccc1O [TCMDC-133443],10.19%
4,CC(C)c1ccc(NC(=O)Nc2ccc(Cn3ncc(N4CCCNCC4)c(Cl)c3=O)cc2)cc1 [TCMDC-133325],-40.87%
5,O=C1Nc2cccc3c2C1(CCCCN1CCC(c2c(-c4ccc(F)cc4)[nH]c4ccccc24)CC1)CCC3 (stereo not drawn) [TCMDC-140656],74.07%
6,CCCCCCCCCc1c(C)[nH]c2ccccc2c1=O [TCMDC-137268],51.45%
7,COc1cccc(CN2CCC3(CC2)CN(C(=O)Nc2ccc(Cl)c(Cl)c2)C3)c1 [TCMDC-136484],-4.115%
8,Cc1cccc2nc(-c3ccc(-c4cccc(C(=O)NCCN5CCCC5)c4)s3)[nH]c12 [TCMDC-132317],13.21%
9,NC(=O)c1cc2nc(Nc3ccc(F)cc3)nc(Nc3ccc(S(N)(=O)=O)cc3)c2[nH]1 [TCMDC-137043],-45.2%
10,Cc1cc(=O)c(-c2cccc(Oc3ccc(Cl)cc3)c2)c(C)[nH]1 [TCMDC-137415],52.21%
11,O=C(CCc1cnc[nH]1)Nc1ccc(-c2ccc(-c3nc4ccc(F)cc4[nH]3)cc2)cc1 [TCMDC-136776],4.733%
12,C=CCOC(=O)N1CCC(CNCc2cccc(-c3ccc(-c4nc5cc(C(F)(F)F)ccc5[nH]4)cc3)c2)C1.O=C(O)C(F)(F)F (stereo not drawn) [TCMDC-133042],-7.537%
13,COc1ccc(NC(=O)c2ccc(-c3nc(-c4ccccc4)cs3)cc2)cc1N1CCN(C)CC1 [TCMDC-138980],-14.93%
14,O=C(Nc1ccc(N2CCNCC2)cc1)c1ccn2ncc(-c3cccc(Cl)c3)c2n1 [TCMDC-132663],113.1%
15,CCC(C(=O)Nc1cc(=O)[nH]c2nc(-c3ccco3)nn12)c1ccccc1 (stereo not drawn) [TCMDC-125323],-11.89%
16,CC(C)(C)N1CCC(N(Cc2ccc(-c3ccc(C(F)(F)F)cc3)cc2)C(=O)Cn2c(CCc3cccc(F)c3F)cc(=O)c3ccccc32)CC1 [TCMDC-136007],109.9%
17,CS(=O)(=O)Nc1ccc2[nH]cc(C3CCN(CC(O)C4CCN(C(=O)/C=C/c5ccc(Cl)c(Cl)c5)CC4)CC3)c2c1 (stereo not drawn) [TCMDC-134176],30.58%
18,CC1(C)N=C(N)NC(Nc2ccc(F)c(F)c2)=N1 [TCMDC-123533],-23.61%
19,CN(CCO)Cc1ccc(-c2ccc(NS(=O)(=O)c3cccc4cccnc34)cc2)cc1 [TCMDC-136473],-2.439%
20,O=C(/C=C/c1ccc(Cl)c(Cl)c1)NCCCCCN1CCC(NC(=O)NC2CCCCC2)CC1 [TCMDC-135700],-41.72%
21,CC(C)NCC(O)Cn1c2ccc(Br)cc2c2cc(Br)ccc21 (stereo not drawn) [TCMDC-124100],43.74%

row,Compound,% Inhibition
1,CC(C)NCc1ccc(-c2cccc(-c3nc4ccc(C(F)(F)F)cc4[nH]3)c2)cc1 [TCMDC-132739],37.23%
2,CN1CCN(c2ccnc3ccc(NC(=O)Nc4cccc5c(C#N)cccc45)cc23)CC1 [TCMDC-139344],-1.771%
3,Cc1cc(NC(=O)Nc2ccc3nc(C)oc3c2)c2cc(Cl)ccc2n1 [TCMDC-140076],38.43%
4,Nc1nc(N)c2c(ccc3c2ccn3C2C=CCCC2)n1 (stereo not drawn) [TCMDC-137861],26.32%
5,COc1cc(NC(=O)C(c2ccc(Cl)cc2)C(C)C)cc(OC)c1OC (stereo not drawn) [TCMDC-125118],82.24%
6,O=C(CCC1CCCC1)N(Cc1ccc(-c2ccc(CNCCc3ccccn3)cc2)cc1)CC1CCCCN1 (stereo not drawn) [TCMDC-141445],104.1%
7,Cc1cccc2[nH]c(-c3cccc(-c4cccc(NC(=O)COc5ccccc5C(N)=O)c4)c3)nc12 [TCMDC-132130],45.07%
8,CCn1c(-c2nonc2N)nc2cnc(Oc3cccc(NC(=O)c4ccc(OCCN5CCCCC5)cc4)c3)cc21 [TCMDC-135778],-14.59%
9,COc1cc2ncnc(Nc3ccc(OCc4ccccc4Br)c(OC)c3)c2cc1OC [TCMDC-131915],-3.642%
10,O=C(NCC1CCN(Cc2ccc3c(c2)OCCO3)C1)c1cc(-c2ccccc2F)cs1.O=C(O)C(F)(F)F (stereo not drawn) [TCMDC-134459],14.42%
11,Cc1cc(C(=O)CN2C(=O)NC3(CCOc4ccccc43)C2=O)c(C)n1Cc1ccco1 (stereo not drawn) [TCMDC-125252],14.93%
12,Cn1ncc2c3c(CCN4CCC(NCc5ccc6c(c5)NC(=O)CO6)CC4)c(Cl)cnc3ccc21 [TCMDC-136023],91.21%
13,Cc1nc(-c2ccc(-c3ccc(C(=O)Nc4ccc(C(C)C)c(OCCN(C)C)c4)cc3)c(C)c2)no1 [TCMDC-138990],-34.94%
14,CCN(CC)c1ccc2nc(N)nc(N)c2c1 [TCMDC-137860],-57.34%
15,Cc1ccc([N+](=O)[O-])cc1NC(=O)N(CC(O)c1ccccc1)C1CCCCC1 (stereo not drawn) [TCMDC-123672],2.226%
16,CNC(=O)c1cc(S(=O)(=O)N2CCN(c3ccccn3)CC2)cs1 [TCMDC-124847],78.13%
17,CN(C(=O)c1nn(-c2ccccn2)c2nccc(-c3cccs3)c12)C1CCCCC1 [TCMDC-124797],11.83%
18,CN1CC(c2ccccc2)c2cc(O)c(CN3CCCCC3)cc2CC1Cc1ccccc1 (stereo not drawn) [TCMDC-131902],-4.593%
19,O=S(=O)(c1ccc(OCc2ccc(Cl)cc2)cc1)c1cc2c(cc1OCc1ccccc1)CCN(C1CCC1)CC2 [TCMDC-135998],60.24%
20,COc1cc(OC)c(NC(=O)COc2ccc(C)cc2)cc1Cl [TCMDC-123682],23.04%
21,Oc1ccc(CCNc2nc(NCc3ccc4cc(Cl)ccc4c3)nc(N3CCNCC3)n2)cc1 [TCMDC-133782],-8.892%
